# Data as given in PubChem BioAssay.
# Activity calls are given as the source filed them. Unless noted, how the calls were made is not given here.
# Assays:
# [1] = test system: Wnt5a (protein binding on small-molecule microarray); assay: small molecules binding Wnt5a protein – biophysical, small-molecule microarray, 635/667 nm fluorescence, primary screen (AID 1142); conditions: 635 nm fluorescence, higher = more signal;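 further: fluorescence read at 667 nm with signal to noise per printed feature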
# [2] = ATP-based viability of Huh7 replicon cells – cell-based, CellTiter-Glo luminescence, basal, 48 h, cytotoxicity control for HCV replication inhibitor project, primary screen (AID 1143); conditions: higher = more signal, called active from +8 up or from −8 down;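 further: Huh7 hepatoma cells carrying a hepatitis C replication reporter with no stimulus; test concentration not given here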
# [3] = Pseudomonas biofilm growth suppression – PAO1 strain, BacTiter-Glo luminescence, LB-PBS, primary screen (AID 1144); conditions: P. aeruginosa PAO1 biofilm, 12 h, higher = more signal
# [4] = basal CRE-LacZ reporter activity in PC12 – cell-based, unstimulated, primary screen (AID 1145); conditions: no forskolin, luminescence, 4.5 h, higher = more signal, called active from +8 up or from −8 down
# [5] = forskolin-driven CRE-LacZ activity in PC12 – cell-based, CRE-LacZ reporter, forskolin-stimulated, primary screen (AID 1146); conditions: luminescence, 4.5 h, higher = more signal, called active from +8 up or from −8 down;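 further: PC12 cells with 6xCRE LacZ reporter stimulated by forskolin 10 µM; beta-galactosidase reporter signal reflecting CREB driven transcription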
# [6] = molecular target: Streptavidin (Streptomyces avidinii) (UniProt P22629); assay: compounds binding control protein streptavidin – biophysical, small-molecule microarray, 635/667 nm fluorescence, artefact control for SMM compound annotation, primary screen (AID 1147); conditions: higher = more signal;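 further: signal reflects streptavidin binding to arrayed compounds as a control protein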
# Streptavidin (Streptomyces avidinii), sequence (P22629 whole entry, looked up): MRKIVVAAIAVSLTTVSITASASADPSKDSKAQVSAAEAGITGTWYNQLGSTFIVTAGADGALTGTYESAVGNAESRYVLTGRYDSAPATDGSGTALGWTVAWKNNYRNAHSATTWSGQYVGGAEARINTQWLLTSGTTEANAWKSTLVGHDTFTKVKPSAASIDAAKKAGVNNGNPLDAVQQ
# [7] = probe aInhba binding on compound microarray – biochemical, small-molecule microarray, 635/667 nm fluorescence, primary screen (AID 1148); conditions: higher = more signal;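 further: score merges 667nm spot fluorescence with signal-to-noise for antibody binding to printed compounds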
# Torsin-1A (Homo sapiens) [8] = molecular target: Torsin-1A (Homo sapiens) (UniProt O14656); assay: TOR1A wild-type binding on microarray – cell lysate, small-molecule microarray, lysate, 635/667 nm, primary screen (AID 1149); conditions: COS7 hTOR1A-WT lysate, 635 nm fluorescence, higher = more signal
# Torsin-1A (Homo sapiens), sequence (O14656 whole entry, looked up): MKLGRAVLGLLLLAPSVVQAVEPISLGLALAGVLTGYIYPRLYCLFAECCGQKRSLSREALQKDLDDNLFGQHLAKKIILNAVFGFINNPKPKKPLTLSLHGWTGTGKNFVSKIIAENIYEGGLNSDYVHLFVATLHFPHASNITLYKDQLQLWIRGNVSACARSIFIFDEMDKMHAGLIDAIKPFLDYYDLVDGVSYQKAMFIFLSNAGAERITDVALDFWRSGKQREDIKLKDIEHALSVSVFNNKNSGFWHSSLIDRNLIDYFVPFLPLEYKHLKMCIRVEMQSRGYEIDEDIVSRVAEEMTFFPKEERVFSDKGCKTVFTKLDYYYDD
# Torsin-1A (Homo sapiens) [9] = molecular target: Torsin-1A (Homo sapiens) (UniProt O14656); assay: torsin A mutant lysate binding on microarrays – cell lysate, small-molecule microarray, COS7 lysate, 635/667 nm fluorescence, primary screen (AID 1150); conditions: COS7 hTOR1A mutant lysate, 635 nm fluorescence, higher = more signal;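 further: score pools 667 nm emission and signal to noise measuring lysate protein binding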
# [10] = test system: Sonic hedgehog protein (Shh); assay: Sonic hedgehog microarray binding compounds – biochemical, small-molecule microarray, 635/667 nm fluorescence, primary screen (AID 1151); conditions: 635 nm fluorescence, higher = more signal;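 further: Shh protein binding to compounds spotted on small-molecule microarray slides; score combines spot fluorescence intensity with signal-to-noise across triplicate slides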
Structure (SMILES),composite z-score [1],z-score [2],z-score [3],z-score [4],z-score [5],composite z-score [6],composite z-score [7],composite z-score (Torsin-1A (Homo sapiens) [8]),composite z-score (Torsin-1A (Homo sapiens) [9]),composite z-score [10]
C=C(CCCC)/C(=C/C[C@H](OC(=O)c1ccncc1)c1cccc(OCCO)c1)c1cc(C(=O)OC)ccc1OC,0.84,-5.25 (inactive),-0.536 (inactive),6.81 (inactive),-0.802 (inactive),0.396,-0.0695,0.349,0.458,1.61
CC[C@H]1C2=C3C(CC[C@H]4C(OC)OC[C@](C)([C@@H]34)N(C(=O)OC(C)(C)C)C2)C(CO)C1CO (stereo not given in full),0.647,-1.06 (inactive),1.01 (inactive),-0.182 (inactive),0.385 (inactive),3.17,0.34,0.295,1.87,-0.623
CC[C@@H]1C=C(C(=O)O)[C@H](c2ccccc2)N1S(=O)(=O)c1ccc([N+](=O)[O-])cc1,-0.0781,-0.979 (inactive),-0.667 (inactive),-0.873 (inactive),0.403 (inactive),0.698,-0.128,0.802,0.717,-0.335
C#CCCCON=C1C[C@@H](O)[C@@H](O)[C@@H]2[C@@H]3C(=O)N(Cc4ccc5c(c4)OCO5)C(=O)[C@@H]3CC[C@H]12,0.322,0.0582 (inactive),0.448 (inactive),-0.657 (inactive),0.653 (inactive),1.26,-0.261,0.572,0.267,1.42
CC(C)(C)OC(=O)CC[C@]1(C(=O)N2CCCCC2)N=C(c2ccc(OCCCO)cc2)O[C@H]1c1ccccc1,0.836,-3.16 (inactive),0.418 (inactive),1.55 (inactive),-1.85 (inactive),2.08,-0.0112,1.68,1.04,1.19
COC(=O)C[C@H]1O[C@]2(C(=O)N(Cc3ccccc3)c3ccc(I)cc32)[C@@H](C)[C@@H]1[Si](C)(C)c1ccc(OC)cc1,-0.213,-1.09 (inactive),-0.135 (inactive),-0.505 (inactive),-0.522 (inactive),0.0595,-0.106,-0.181,-0.0957,-0.657
CCCN1C(=O)[C@@]2(CCS(=O)(=O)c3ccccc3)N=C(c3ccc(OCCCO)cc3)O[C@H]2c2ccccc21,0.286,-4.26 (inactive),-1.6 (inactive),0.997 (inactive),-1.61 (inactive),-0.0174,0.0528,0.069,0.655,1.58
Cc1ccc(S[C@]2(C(=O)NC3CC3)CC(=O)N(Cc3cc(C(F)(F)F)cc(C(F)(F)F)c3)[C@@H]2c2ccc(CO)cc2)cc1,0.134,-2.38 (inactive),-1.59 (inactive),-0.374 (inactive),0.121 (inactive),-0.103,-0.128,-0.408,0.227,1.38
O=C(N1CCCCC1)[C@@]1(CCS(=O)(=O)c2ccccc2)N=C(c2ccc(OCCCO)cc2)O[C@H]1c1ccccc1,1.31,-5.06 (inactive),-0.725 (inactive),0.909 (inactive),-0.516 (inactive),-0.123,-0.0112,1.06,0.623,-0.442
COc1ccc(C(=O)Nc2ccc(CN3C(=O)[C@]4(O[C@H](CCn5cc(CCO)nn5)[C@@H]([Si](C)(C)c5ccc(OC)cc5)[C@@H]4C)c4ccccc43)cc2)cc1,0.278,-7.86 (inactive),-0.637 (inactive),3.37 (inactive),-1.8 (inactive),0.863,0.279,0.421,0.638,1.99
CCOC(=O)C[C@H]1[C@H](OC(=O)Cc2ccc3c(c2)OCO3)[C@@H](NC(=O)c2ccc3ccccc3c2)c2cc(OCCCO)ccc2N1C(=O)Cc1ccc(OC)cc1,-0.0175,-0.602 (inactive),-0.0536 (inactive),4.83 (inactive),0.135 (inactive),0.348,0.386,0.242,0.485,0.673
C[C@]1(C(=O)NCCN2CCOCC2)c2ccccc2C(=O)N(Cc2ccccc2)[C@H]1c1ccc(CO)cc1,-0.21,-1.82 (inactive),-2.31 (inactive),-0.412 (inactive),-0.0192 (inactive),-0.833,-0.0405,0.403,0.915,-0.928
Cc1ccc(S[C@]2(C(=O)NC(C)C)CC(=O)N(Cc3cc(C(F)(F)F)cc(C(F)(F)F)c3)[C@@H]2c2ccc(CO)cc2I)cc1,-0.168,-1.11 (inactive),0.381 (inactive),-0.554 (inactive),1.28 (inactive),-0.995,-0.148,0.61,1.66,-0.0174
COc1cc2c(cc1OC)CN(C(=O)[C@H]1[C@@H]3C(=O)O[C@@H](c4ccccc4)[C@@H](c4ccccc4)N3[C@@H](c3ccc(O)cc3)[C@]13C(=O)Nc1ccc(C#CC4(O)CCCCCC4)cc13)CC2,0.723,-0.715 (inactive),-0.785 (inactive),0.425 (inactive),0.603 (inactive),2.42,0.472,0.601,1.36,1.39
COC(=O)[C@@]1(Cc2ccccc2N=[N+]=[N-])N=C(c2ccc(OCCCO)cc2)O[C@H]1c1ccccc1CN=[N+]=[N-],0.171,-5.31 (inactive),1.18 (inactive),3.33 (inactive),-0.412 (inactive),-0.46,-0.0102,-0.181,-0.303,0.144
CC(C)[C@H]1NC(=O)[C@@]23C(=O)N[C@@H](Cc4ccccc4)C2[C@H](C)[C@@]2(C)O[C@H]2C3/C=C/C/C=C\CNC(=O)[C@H](C)NC1=O (stereo not given in full),-0.438,-0.131 (inactive),0.0406 (inactive),0.306 (inactive),0.289 (inactive),-1.07,-0.151,-0.96,0.237,0.203
COc1cc(Cc2cc3c(c(CCc4ccccc4)n2)[Si](C(C)C)(C(C)C)OC3)cc(OC)c1OC,-0.179,-1.86 (inactive),-0.554 (inactive),-0.0989 (inactive),0.132 (inactive),0.977,-0.159,0.1,0.0658,0.553
NC(=O)NCC#Cc1ccc2c(c1)[C@]1(C(=O)N2)[C@H](c2ccccc2OCCO)N2[C@H](c3ccccc3)[C@H](c3ccccc3)OC(=O)[C@H]2[C@@H]1C(=O)N1CCN(c2ncccn2)CC1,-0.186,-4.21 (inactive),-0.681 (inactive),-0.0515 (inactive),0.889 (inactive),0.182,-0.0762,0.0759,0.272,0.831
C=CCN1C(=O)[C@@]2(Cc3ccccc3)N=C(c3ccc(OCCCO)cc3)O[C@H]2c2ccccc21,0.358,-1.81 (inactive),0.294 (inactive),1.07 (inactive),-0.984 (inactive),0.653,0.346,0.238,1.56,1.28
CN1C(=O)C2C=CC(C(O)C3CC=CCC3)N(Nc3ccccc3)C2C1=O (stereo not given),0.521,0.758 (inactive),-0.269 (inactive),-0.333 (inactive),0.0874 (inactive),0.505,0.208,0.664,1.06,1.57
COC(=O)Cn1c(C(=O)N2CCCC2)cc2c1C[C@H]1CN(C(=O)c3ccccc3)[C@@](Cc3ccccc3)(C(=O)OC)[C@@H]21,-0.0963,-0.259 (inactive),-0.195 (inactive),-0.572 (inactive),-0.402 (inactive),0.344,0.158,-0.531,-0.0683,-1.04
COCCCNC(=O)[C@@H]1c2ccccc2C(=O)N(CC23CC4CC(CC(C4)C2)C3)[C@H]1c1ccc(CO)cc1,1.01,-4.78 (inactive),-0.689 (inactive),-0.0259 (inactive),-1.07 (inactive),-0.269,0.266,0.306,0.262,1.03
CCCC=C(CCC)[C@@H](NS(=O)(=O)c1cccc(C(F)(F)F)c1)c1ccc(C(=O)OC)cc1,1.16,0.0804 (inactive),-0.109 (inactive),-0.182 (inactive),-0.547 (inactive),0.0276,1.43,0.258,-0.223,0.116
CN(C)C(=O)[C@@]1(Cc2ccccc2N=[N+]=[N-])N=C(c2ccc(OCCCO)cc2)O[C@H]1c1ccccc1CN=[N+]=[N-],0.549,-3.09 (inactive),–,1.65 (inactive),-1.39 (inactive),1.41,0.372,0.477,1.24,0.397
COc1cc2c(cc1OC)CN(C(=O)[C@@H]1[C@H]3C(=O)O[C@H](c4ccccc4)[C@H](c4ccccc4)N3[C@H](c3ccccc3OCCO)[C@@]13C(=O)Nc1ccccc13)CC2,0.406,-2.96 (inactive),–,0.769 (inactive),-1.31 (inactive),0.0797,0.387,0.497,0.701,0.554
CC(=O)Nc1ccc([C@H]2[C@H](C)CC[C@H]3C(=O)N4[C@@H](CC[C@@H](C)[C@@H]4c4ccc(NC(C)=O)cc4)C(=O)N32)cc1,0.165,-0.446 (inactive),–,3.09 (inactive),-0.876 (inactive),0.627,0.0275,1.17,0.283,1.34
CO[C@H]1COC(=O)CC=C[C@@H](C)COC(=O)[C@@H](C)NC(=O)CC=C[C@@H]1C,0.272,-3.48 (inactive),–,0.608 (inactive),-1.09 (inactive),-0.697,-0.218,2.49,0.711,2.06
COc1ccc([Si](C)(C)[C@H]2[C@H](CC(=O)N3Cc4ccccc4C[C@H]3CO)O[C@@]3(C(=O)N(Cc4cccc(N5CCOC5=O)c4)c4ccccc43)[C@@H]2C)cc1,0.341,-3.32 (inactive),–,5.51 (inactive),-1.25 (inactive),0.0303,0.0086,0.287,0.383,1.37
